Measured values from PubChem BioAssay (NCI).
About 83,000 compounds went through this panel and 20% of them were active in at least one assay; those are over-represented in the sample as a whole.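 Single-dose data. Exposure time 48 hours. Values below 10 considered active.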 The source made the active and inactive calls.

Columns and labels:
Experiment in all cases: NCI-60 one-dose screen, 48 h (100 = growth as untreated, 0 = no growth, -100 = all killed)
Conditions in all cases: 10 µM
HT29 colon = test system: HT29 colon
SNB-75 CNS = test system: SNB-75 CNS
SNB-19 CNS = test system: SNB-19 CNS
U251 CNS = test system: U251 CNS
PC-3 prostate = test system: PC-3 prostate
SK-MEL-5 melanoma = test system: SK-MEL-5 melanoma
UACC-62 melanoma = test system: UACC-62 melanoma
LOX IMVI melanoma = test system: LOX IMVI melanoma
SK-MEL-2 melanoma = test system: SK-MEL-2 melanoma
EKVX NSCLC = test system: EKVX NSCLC
SN12C renal = test system: SN12C renal
UO-31 renal = test system: UO-31 renal
TK-10 renal = test system: TK-10 renal
ACHN renal = test system: ACHN renal
CAKI-1 renal = test system: CAKI-1 renal
CCRF-CEM leukemia = test system: CCRF-CEM leukemia
MOLT-4 leukemia = test system: MOLT-4 leukemia
SR leukemia = test system: SR leukemia
A498 renal = test system: A498 renal

Measured: growth

O=C(Cc1csc2nc(-c3ccc(Cl)cc3)cn12)N/N=C/c1ccccc1O
active: SR leukemia -11.5%
inactive: HT29 colon 82.1% | SNB-75 CNS 68.6% | SNB-19 CNS 60.8% | U251 CNS 42.2% | PC-3 prostate 55.2% | SK-MEL-5 melanoma 45.8% | UACC-62 melanoma 46% | LOX IMVI melanoma 38.6% | SK-MEL-2 melanoma 75.8% | EKVX NSCLC 32.2% | SN12C renal 61% | UO-31 renal 27.2% | TK-10 renal 57.1% | ACHN renal 26.4% | CAKI-1 renal 34.5% | CCRF-CEM leukemia 20.2% | MOLT-4 leukemia 10.5%

O=C(Nc1ccc(CN2CCc3nc4cc(O)c(O)cc4cc32)cc1)c1ccc(Cl)c(Cl)c1
inactive: HT29 colon 109% | SNB-75 CNS 89.2% | SNB-19 CNS 96.7% | U251 CNS 105% | PC-3 prostate 101% | SK-MEL-5 melanoma 90.7% | UACC-62 melanoma 97% | LOX IMVI melanoma 104% | SK-MEL-2 melanoma 105% | SN12C renal 97.4% | UO-31 renal 88.9% | TK-10 renal 122% | ACHN renal 98.2% | CAKI-1 renal 96.4% | A498 renal 103% | CCRF-CEM leukemia 78% | MOLT-4 leukemia 106% | SR leukemia 94.5%

CCC1(C(C)C)NC(=O)NC1=O (centres undefined)
inactive: HT29 colon 106% | SNB-75 CNS 100% | SNB-19 CNS 101% | U251 CNS 98.2% | PC-3 prostate 98.5% | SK-MEL-5 melanoma 104% | UACC-62 melanoma 94.6% | LOX IMVI melanoma 99.7% | SK-MEL-2 melanoma 83.8% | EKVX NSCLC 99.4% | SN12C renal 88.1% | UO-31 renal 82.1% | TK-10 renal 113% | ACHN renal 99.9% | CAKI-1 renal 104% | CCRF-CEM leukemia 92.4% | MOLT-4 leukemia 101% | SR leukemia 90.2%

O=C1CC[C@@H]2CCCC[C@@H]2C1
inactive: HT29 colon 107% | SNB-75 CNS 95.2% | SNB-19 CNS 102% | U251 CNS 108% | PC-3 prostate 85.3% | SK-MEL-5 melanoma 110% | UACC-62 melanoma 94.6% | LOX IMVI melanoma 101% | EKVX NSCLC 99.1% | SN12C renal 95.9% | UO-31 renal 75.2% | TK-10 renal 114% | ACHN renal 100% | CAKI-1 renal 102% | A498 renal 108% | MOLT-4 leukemia 96.5% | SR leukemia 94.7%

COc1ccc(OC)c(NC(=O)c2sc3nc4c(cc3c2N)C(=O)CCC4)c1
inactive: HT29 colon 106% | SNB-75 CNS 87.2% | SNB-19 CNS 82.2% | U251 CNS 94.5% | PC-3 prostate 80.4% | SK-MEL-5 melanoma 66% | UACC-62 melanoma 75.3% | LOX IMVI melanoma 90.8% | SK-MEL-2 melanoma 94.1% | SN12C renal 95.5% | UO-31 renal 84.7% | TK-10 renal 98% | ACHN renal 106% | CAKI-1 renal 86.3% | CCRF-CEM leukemia 84.4% | MOLT-4 leukemia 93.1% | SR leukemia 73.7%

CN(C)CCN1C(=O)c2cccc3cc(N)cc(c23)C1=O
inactive: SNB-19 CNS 24.5% | U251 CNS 18.4% | PC-3 prostate 12.6% | UACC-62 melanoma 13.3% | SK-MEL-2 melanoma 29.1% | EKVX NSCLC 45.2% | SN12C renal 30.9% | TK-10 renal 32.9% | CCRF-CEM leukemia 13.6%
active: HT29 colon 9.24% | SNB-75 CNS -5.61% | SK-MEL-5 melanoma 8.79% | LOX IMVI melanoma 6.24% | UO-31 renal -26.8% | ACHN renal -30.3% | CAKI-1 renal 3% | MOLT-4 leukemia -2.12% | SR leukemia 8.08%

C#Cc1ccc(-n2c(/C=C/c3ccc(O)c(OC)c3)nc3ncccc3c2=O)cc1
inactive: HT29 colon 112% | SNB-75 CNS 55.9% | SNB-19 CNS 96.2% | U251 CNS 94.1% | PC-3 prostate 81.2% | SK-MEL-5 melanoma 94.2% | UACC-62 melanoma 104% | LOX IMVI melanoma 93.5% | SK-MEL-2 melanoma 85.7% | SN12C renal 98.4% | UO-31 renal 73.9% | TK-10 renal 139% | ACHN renal 97.3% | CAKI-1 renal 96% | A498 renal 94% | CCRF-CEM leukemia 91.4% | MOLT-4 leukemia 86.1% | SR leukemia 80.9%

COc1ccc(NC2=NC(C)(CO)CS2)cc1 (centres undefined)
inactive: HT29 colon 105% | SNB-75 CNS 83.5% | SNB-19 CNS 103% | U251 CNS 101% | PC-3 prostate 82.2% | SK-MEL-5 melanoma 96.3% | UACC-62 melanoma 96.1% | LOX IMVI melanoma 95.7% | SK-MEL-2 melanoma 108% | EKVX NSCLC 106% | SN12C renal 91.1% | UO-31 renal 77.7% | TK-10 renal 110% | ACHN renal 96.7% | A498 renal 94.2% | MOLT-4 leukemia 96.7% | SR leukemia 126%

O=C(C[n+]1ccccc1)c1ccc2ccccc2c1
inactive: HT29 colon 92% | SNB-75 CNS 75.1% | SNB-19 CNS 99.5% | U251 CNS 95.3% | PC-3 prostate 87.8% | SK-MEL-5 melanoma 102% | UACC-62 melanoma 96% | LOX IMVI melanoma 99.8% | SK-MEL-2 melanoma 112% | EKVX NSCLC 88.2% | SN12C renal 93.8% | UO-31 renal 74% | TK-10 renal 102% | ACHN renal 102% | CAKI-1 renal 96.7% | CCRF-CEM leukemia 95.9% | MOLT-4 leukemia 96% | SR leukemia 92.1%

COc1cc([C@@H]2c3cc4c(cc3C(Br)[C@H]3COC(=O)[C@H]23)OCO4)cc(OC)c1OC (some centres undefined)
inactive: UACC-62 melanoma 14.1% | LOX IMVI melanoma 23.8% | EKVX NSCLC 22% | SN12C renal 31% | TK-10 renal 54.2% | ACHN renal 22.5% | CAKI-1 renal 12.3%
active: HT29 colon -10.4% | SNB-75 CNS 9.76% | SNB-19 CNS -32.3% | U251 CNS 1.29% | PC-3 prostate 0.631% | SK-MEL-5 melanoma -64.9% | SK-MEL-2 melanoma 7.95% | UO-31 renal 8.5% | CCRF-CEM leukemia -15.5%

COc1cc(C(=C2O[C@@H]([C@H]3COC(C)(C)O3)[C@H]3OC(C)(C)O[C@@H]23)c2cc(OC)c(OC)c(OC)c2)cc(OC)c1OC
inactive: HT29 colon 114% | SNB-75 CNS 99.8% | SNB-19 CNS 109% | U251 CNS 107% | PC-3 prostate 90% | SK-MEL-5 melanoma 105% | UACC-62 melanoma 100% | LOX IMVI melanoma 99.1% | SK-MEL-2 melanoma 158% | EKVX NSCLC 98.5% | SN12C renal 92.9% | UO-31 renal 95.8% | TK-10 renal 111% | ACHN renal 99.8% | CAKI-1 renal 107% | CCRF-CEM leukemia 103% | MOLT-4 leukemia 99.8% | SR leukemia 90.6%

c1ccc(CNc2ncnc3scc(-c4cccs4)c23)nc1
inactive: HT29 colon 91.2% | SNB-75 CNS 64.6% | SNB-19 CNS 67.2% | U251 CNS 75.7% | PC-3 prostate 58.6% | SK-MEL-5 melanoma 14.8% | UACC-62 melanoma 56% | LOX IMVI melanoma 74.2% | SK-MEL-2 melanoma 72.2% | SN12C renal 63% | UO-31 renal 47.7% | TK-10 renal 126% | ACHN renal 54.7% | CAKI-1 renal 58% | A498 renal 27.6% | CCRF-CEM leukemia 63.7% | MOLT-4 leukemia 50.5% | SR leukemia 61.5%

CN(C)CCN1C(=O)c2cccc3c(-c4ccc5ncn(C6CCCCC6)c5c4)ccc(c23)C1=O
inactive: SNB-75 CNS 40.1% | SNB-19 CNS 23.3% | U251 CNS 12.6% | PC-3 prostate 22% | SK-MEL-5 melanoma 21.4% | UACC-62 melanoma 24.6% | LOX IMVI melanoma 13.8% | EKVX NSCLC 29.8% | SN12C renal 19.3% | TK-10 renal 26.7% | ACHN renal 13.8% | CAKI-1 renal 25% | CCRF-CEM leukemia 15.4%
active: HT29 colon 7.45% | UO-31 renal 2.42% | A498 renal 4.69% | MOLT-4 leukemia -18.7% | SR leukemia 3.59%

O=C1C(c2ccccc2)C2C=CC(C2)N1O (centres undefined)
inactive: HT29 colon 97.9% | SNB-75 CNS 107% | SNB-19 CNS 106% | U251 CNS 109% | PC-3 prostate 98.2% | SK-MEL-5 melanoma 106% | UACC-62 melanoma 101% | LOX IMVI melanoma 99.6% | SK-MEL-2 melanoma 103% | EKVX NSCLC 101% | SN12C renal 102% | UO-31 renal 68% | TK-10 renal 101% | ACHN renal 107% | CAKI-1 renal 106% | CCRF-CEM leukemia 82.6% | MOLT-4 leukemia 92.5% | SR leukemia 105%

c1ccc([I+]c2ccccc2)cc1
inactive: HT29 colon 31.4% | SNB-75 CNS 63.6% | SNB-19 CNS 85.5% | U251 CNS 70.9% | PC-3 prostate 69.8% | SK-MEL-5 melanoma 55.7% | UACC-62 melanoma 106% | LOX IMVI melanoma 43.1% | SK-MEL-2 melanoma 55.3% | SN12C renal 96.7% | UO-31 renal 45.9% | TK-10 renal 56.6% | ACHN renal 77.1% | CAKI-1 renal 37.3% | CCRF-CEM leukemia 51.5% | MOLT-4 leukemia 62.9%

COc1cc(/C(=C2/O[C@@H]([C@H]3COC(C)(C)O3)[C@H]3OC(C)(C)O[C@@H]23)c2ccc3ccccc3c2)cc(OC)c1OC
inactive: HT29 colon 41% | SNB-75 CNS 41.1% | SNB-19 CNS 29% | U251 CNS 18% | PC-3 prostate 27% | SK-MEL-5 melanoma 38.3% | UACC-62 melanoma 46.5% | LOX IMVI melanoma 46.4% | EKVX NSCLC 53.7% | SN12C renal 24.8% | UO-31 renal 46.8% | TK-10 renal 22.7% | CAKI-1 renal 38.7% | CCRF-CEM leukemia 82.2% | MOLT-4 leukemia 62.4% | SR leukemia 51.4%
active: SK-MEL-2 melanoma -49.7% | ACHN renal 0.857%

Cc1cc(O)c(C(C)(C)C)cc1Sc1cc(C(C)(C)C)c(O)cc1C
active: MOLT-4 leukemia 1.49% | SR leukemia -33.1%
inactive: HT29 colon 97.1% | SNB-75 CNS 54.2% | SNB-19 CNS 81% | U251 CNS 60% | PC-3 prostate 22.5% | SK-MEL-5 melanoma 33.7% | UACC-62 melanoma 16.3% | LOX IMVI melanoma 63.9% | SK-MEL-2 melanoma 72.6% | EKVX NSCLC 40.7% | SN12C renal 58.2% | UO-31 renal 37.5% | TK-10 renal 81% | ACHN renal 60.7% | CAKI-1 renal 32.3% | CCRF-CEM leukemia 18.2%
